# Experimental data published in PMC5540273 (PLoS ONE, 2017).
# Key:
# Conditions in all cases: concentration: 1 μM, replicates: in singlicate; n = 1
# HIPK4 = test system: HIPK4
# HPK1 = test system: HPK1
# HUNK = test system: HUNK
# ICK = test system: ICK
# IGF1R = test system: IGF1R
# IKK-alpha = test system: T1, IKK-alpha
# T1 construct: gene CHUK
# IKK-beta = test system: T2, IKK-beta
# T2 construct: gene IKBKB
# IKK-epsilon = test system: T3, IKK-epsilon
# T3 construct: gene IKBKE
# INSRR = test system: INSRR
# INSR = test system: INSR
# IRAK1 = test system: IRAK1
# IRAK3 = test system: IRAK3
# IRAK4 = test system: IRAK4
# ITK = test system: ITK
# [1] = test system: JAK1(JH1domain-catalytic)
# [2] = test system: JAK1(JH2domain-pseudokinase)
# [3] = test system: JAK2(JH1domain-catalytic)
# [4] = test system: JAK3(JH1domain-catalytic)
# JNK1 = test system: T4, JNK1
# T4 construct: gene MAPK8
# JNK2 = test system: T5, JNK2
# T5 construct: gene MAPK9
# 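Note: KINOMEscan kinase panel screen.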
Compound,%Inh (HIPK4) [%],%Inh (HPK1) [%],%Inh (HUNK) [%],%Inh (ICK) [%],%Inh (IGF1R) [%],%Inh (IKK-alpha) [%],%Inh (IKK-beta) [%],%Inh (IKK-epsilon) [%],%Inh (INSRR) [%],%Inh (INSR) [%],%Inh (IRAK1) [%],%Inh (IRAK3) [%],%Inh (IRAK4) [%],%Inh (ITK) [%],%Inh [1] [%],%Inh [2] [%],%Inh [3] [%],%Inh [4] [%],%Inh (JNK1) [%],%Inh (JNK2) [%]
CSc1ccc(-c2nc3n(c2-c2ccncc2)CCC3)cc1 [SKF-105561],2,0,21,18,0,5,6,12,0,5,21,0,6,12,8,15,4,0,31,49
O=C(Nc1n[nH]c2nc(-c3cccs3)c(Br)cc12)C1CCCC1 [SB-743341],4,14,23,65,3,0,0,4,26,2,0,0,0,10,0,0,0,0,69,44
COC(=O)C(Cc1ccccc1)NC(=O)NC1CCN(c2ccnc(Nc3ccc(F)cc3)n2)C1 (centres unmarked) [GSK1379714],0,51,0,0,8,0,0,34,0,1,33,0,3,4,16,0,59,0,17,1
COc1ccc(Nc2nccc(-c3ccc(NC(=O)c4cc5cc(F)ccc5[nH]4)cc3)n2)cc1 [GSK1229496],0,38,0,0,0,0,0,8,0,0,10,0,0,0,0,0,18,0,4,9
Cc1c(Cn2c(C)c(C)n3c(=O)cc(N4CCOCC4)nc23)cccc1C(F)(F)F [GSK2328680],0,33,0,0,0,7,0,0,52,0,0,0,0,15,0,0,0,0,50,0
COc1ccc(CSc2nnc(-c3ccc4ncsc4c3)o2)cc1C(F)(F)F,0,0,1,0,0,0,0,0,1,0,0,0,9,0,25,0,0,0,0,0
NS(=O)(=O)c1cccc(N/C=C2\C(=O)Nc3ccc(S(=O)(=O)Cc4c(Cl)cccc4Cl)cc32)c1 [GSK398099],0,49,0,15,0,0,15,26,0,5,32,5,19,12,11,0,3,0,5,21
Nc1cccc(-c2ccc3c(N)n[nH]c3c2)n1 [GSK2192730],0,35,0,9,0,0,18,0,0,3,0,17,4,0,14,65,100,0,0,2
COc1cccc(CNC(=O)NC2CCN(c3ccnc(Nc4ccc(F)cc4)n3)C2)c1 (centres unmarked) [GSK1379723],0,40,0,21,4,44,14,0,18,0,23,5,17,9,5,0,6,0,32,3
COc1ccc(Nc2nccc(N3CCC(NC(=O)C(C)c4ccc(Cl)cc4)C3)n2)cc1 (centres unmarked) [GSK1379735],9,51,0,18,0,0,0,0,28,11,1,10,3,14,10,0,24,0,12,0
